Laboratory results published in PubChem BioAssay (Tox21).
Inconclusive results are not listed. Unmarked numbers belong to inactive results. Calls of active or inactive are those of the source. Calls come from the whole dose curve; as a rule, active = well fitted cell-killing curve with a large enough effect in the repeat runs; inconclusive = weak or mixed curves, or effect the other way; inactive = flat fitted curve, though single readings scatter.

Experiment: qHTS RealTime-Glo MT Cell Viability Assay in HepG2 cells - 0 hour (AID 1224889); note: nearly all actives have a fitted effect of over 50% in size
Details: RealTime-Glo luminescence; series mostly up to 76.8 µM; activity change, negative = cytotoxicity: at the top concentration
Description: U.S. Tox21 Program National Center for Advancing Translational Sciences [NCATS] NIH Chemical Genomics Center [NCGC] U.S. Environmental Protection Agency [EPA] National Institutes of Environmental Health Sciences [NIEHS] National Toxicology Program [NTP] U.S. Food and Drug Administration [FDA] Tox21 Assay Overview: Measure of cell viability is critical in the cell-base assay. Analysis of cell viability is necessary for the characterization of cell responses to cytotoxic drugs and environmental stress. A RealTime-Glo MT Cell Viability Assay to monitor cell viability in real time of continues cell culture during 40 hours of compound treatment was used to screen Tox21 10K library compounds in HepG2 cells. The RealTime-Glo MT Cell Viability Assay is a nonlytic, homogeneous, bioluminescent method to measure cell viability in real time using a simple, plate-based method. The assay involves adding NanoLuc luciferase and a cell-permeant prosubstrate to cells in culture. Viable cells reduce the proprietary prosubstrate to generate a substrate for NanoLuc luciferase. This substrate diffuses from cells into the surrounding culture medium, where it is rapidly used by the NanoLuc Enzyme to produce a luminescent signal. The signal correlates with the number of viable cells, making the assay well suited for cytotoxicity studies.
Tox21 Assay Protocol Summary: The mixture of HepG2 cell suspension and reagents were dispensed at 600cells/6 ul/well in 1536-well tissue culture treated black solid bottom plates using a Multidrop dispenser. After the assay plates were incubated at a 37 C/5% CO2 incubator for 5 hours, 23 nL of compounds dissolved in DMSO, positive and negative controls was transferred to the assay plate by a pintool work station. The plates were incubated at 37 C for 40 hours. The luminescence intensity were measured at 0h, 8h, 16h, 24h, 32h and 40h time points using ViewLux plate reader during compound treatment.
% is set by controls: 0 for no effect and ±100 for the full control effect; potency is the fitted concentration of half-maximal effect.

Compound	activity change, negative = cytotoxicity	Potency
COC(=O)c1cncn1C(C)c1ccccc1 (stereo not given)	1.21% [at 35.3 µM]	
CC(=O)CCC(C)=O	-1.39%	
C#CCOC(C(=O)OCCN(C)C)(c1ccccc1)c1ccccc1	13.1% [at 35.3 µM]	
c1ccc(CN2CCNCC2)cc1	-0.397% [at 200 µM]	
O=C(CBr)Nc1ccc(Cl)cc1C(=O)c1ccccc1F	-5.13% [at 35.3 µM]	
NCCCNCCCN	-1.04%	
Oc1ccc(Cl)c(Cl)c1Cl	23.5%	
CCCCN(N=O)C(=N)N[N+](=O)[O-]	-1.62%	
N#CCc1ccccc1	2.32%	
S=C=NCc1ccccc1	-3.83%	
CCC(COC(=O)c1cc(OC)c(OC)c(OC)c1)(c1ccccc1)N(C)C (stereo not given)	-9.37% [at 35.3 µM]	
c1cc2ccc3cccc4ccc(c1)c2c34	3.43%	
CO[C@@H]1[C@H](OC(=O)NC(=O)CCl)CC[C@]2(CO2)[C@H]1[C@@]1(C)O[C@@H]1CC=C(C)C	0.756% [at 15.8 µM]	
O=S1OC[C@@H]2[C@H](CO1)[C@]1(Cl)C(Cl)=C(Cl)[C@@]2(Cl)C1(Cl)Cl (stereo not given in full)	-5.86%	
Cc1c(F)c(F)c(COC(=O)C2C(/C=C(\Cl)C(F)(F)F)C2(C)C)c(F)c1F (stereo not given)	0.874%	
O=C(CBr)OCc1ccccc1	2.99%	
C=CC(=O)OC	0.123%	
O=C(OC1CCCCC1)c1ccccc1C(=O)OC1CCCCC1	4.89%	
Brc1ccccc1	-6.34%	
CO/C=C(/C(=O)OC)c1ccccc1COc1cccc(C(F)(F)F)n1	-18.2%	

Compound	activity change, negative = cytotoxicity	Potency
CCCCC(CC)COP(=O)(Oc1ccccc1)Oc1ccccc1 (stereo not given)	-5.32%	
O=C(O)c1ccccc1C(=O)Nc1cccc2ccccc12	0.142%	
CS/C(C)=N/OC(=O)N(C)SN(C)C(=O)O/N=C(\C)SC	1.24%	
CCCCN=C=O	3.76%	
CC1C(=O)C[C@]2(C(C)C)C[C@H]12 (stereo not given in full)	1.72%	
O=S(=O)(Cl)c1ccccc1	2.42%	
ClCCCCBr	-10.9%	
N#CCC#N	-7.29%	
CCOc1ccc(C(C)(C)COCc2cccc(Oc3ccccc3)c2)cc1	0.367%	
COC1=CC(=O)O[C@@H](CCc2ccccc2)C1	-11.7%	
CCOP(=S)(OCC)SCn1nnc2ccccc2c1=O		24.5 µM (active)
CCOS(C)(=O)=O	-5.94%	
CCOP(O)OCC	-3.03%	
O=C(O)C1(c2ccc3c(c2)OC[C@H](Cc2ccc(-c4ccccc4)cc2)[C@H]3O)CCCC1	-21.3%	
CC1(C)[C@H](C=C(Cl)Cl)[C@@H]1C(=O)O[C@@H](C#N)c1cccc(Oc2ccccc2)c1	-0.185%	
O=C(O)C(F)(F)C(F)(F)C(F)(F)C(F)(F)C(F)(F)C(F)(F)C(F)(F)C(F)(F)C(F)(F)F	-9.07%	
O=C1C(=O)c2cccc3cccc1c23	1.23%	
CCOP(=O)(OCC)SCCSCC		inactive
CCN(C)N=O	1.84%	
Cc1ccc2ccccc2c1	3.73%	
